# A selection: hits, their analogues and other compounds. The true share with any hit is near 7.4%.
# CRE Fsk mod: alters forskolin-stimulated CRE reporter signaling in CHO cells | CHO CRE-bla reporter (cAMP response element driving beta-lactamase), forskolin EC10, beta-lactamase ratio | Potency, µM (doses to about 38.2 µM), without a hit: top-dose activity change, negative = inhibition, most hits filed as activators | 2.5% of 71,000 active | AID 662; active means well fitted activation curve with a large enough effect in the signal ratio, with a control signal flat, not every such curve was filed as active; inconclusive means small, poorly fitted or top-dose-only effect, or effect the other way, or a change in a side signal; the % refers to the signal ratio; further: % of control where 0% means no effect
#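 CRE-bla CHO reporter cells treated with compound titration plus EC10 NKH 477 (water-soluble forskolin), incubated 3 h at 37 °C; CCF4 loading 2 h at room temperature, 460/530 nm emission ratio read, AC50 values derived for positive or negative modulators.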
# TSHR agonist: agonists of human thyroid stimulating hormone receptor; P16473; HEK293-CNG-TSHR cells (CNG channel as cAMP sensor), membrane potential dye, cAMP; Potency, µM (highest dose often 57.1 µM), without a hit: top-dose activation, hits mostly activators; 0.48% of 73,000 active; active means well fitted activation curve with a large enough effect in the main read-out, with a control signal flat, not every such curve was filed as active; inconclusive means small, poorly fitted or top-dose-only effect, or a change in a side signal; inactive means no such curve, though single readings can be large or run the other way; % of control where 0% means no effect;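 further: the control signal comes from parental cells without the receptor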
#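 HEK 293 cells stably expressing TSHR and a cAMP-gated CNG channel; parental CNG-only cells as counterscreen. Cells preloaded 60 min with membrane potential dye plus 100 uM RO 20-1724, then compound 30 min; fluorescence read at 590 nm.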
# HEK293 cAMP cs: counter-screen for TSHR agonists: cAMP increase in parental HEK293; AID 938; 2.5% of 73,000 active; parental HEK293 CNG cAMP sensor, membrane potential fluorescence; Potency, µM (titrated, usually from 57.1 µM), for inactives: at the highest dose activation, hits mostly activators; further: % of control where 0% means no effect; nearly all actives have a fitted effect of over 55% in size
#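 Parental HEK 293 cells stably expressing a cAMP-gated CNG channel were loaded with membrane potential dye containing 100 uM RO 20-1724 for 60 min. Compound added for 30 min; depolarization read as fluorescence intensity at 590 nm.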
# ERK AVP block: blocks ERK signaling stimulated by vasopressin; HEK293-V1b, vasopressin-stimulated pERK AlphaScreen; Potency, µM (top dose mostly 57.5 µM), inactives show at the highest dose activity, negative = inhibition, usual class: inhibitors; 0.99% of 72,000 active; further: on the % scale 0 is the no-effect control and ±100 the full control effect; nearly all actives have a fitted effect of over 55% in size
#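 HEK293 cells stably expressing V1b receptor, preincubated 30 min at 37 °C with compound, then stimulated 5 min with 25 nM vasopressin. Phospho-ERK by AlphaScreen SureFire after 5 h RT; normalized to DMSO and vasopressin; AC50 by Hill fit.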
# Tau filament bind: tau filament binding | Potency, µM (highest dose often 57.1 µM), without a hit: at the top dose activity change, negative = inhibition | AID 596 | 2% of 71,000 active | recombinant tau filaments, thioflavin S fluorescence, 15 h; filaments grown with octadecylsulfate alongside compound;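 further: on the % scale 0 is the no-effect control and ±100 the full control effect; actives lower thioflavin S fluorescence by blocking filaments or displacing dye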
# Target sequence (P10636 whole entry, looked up): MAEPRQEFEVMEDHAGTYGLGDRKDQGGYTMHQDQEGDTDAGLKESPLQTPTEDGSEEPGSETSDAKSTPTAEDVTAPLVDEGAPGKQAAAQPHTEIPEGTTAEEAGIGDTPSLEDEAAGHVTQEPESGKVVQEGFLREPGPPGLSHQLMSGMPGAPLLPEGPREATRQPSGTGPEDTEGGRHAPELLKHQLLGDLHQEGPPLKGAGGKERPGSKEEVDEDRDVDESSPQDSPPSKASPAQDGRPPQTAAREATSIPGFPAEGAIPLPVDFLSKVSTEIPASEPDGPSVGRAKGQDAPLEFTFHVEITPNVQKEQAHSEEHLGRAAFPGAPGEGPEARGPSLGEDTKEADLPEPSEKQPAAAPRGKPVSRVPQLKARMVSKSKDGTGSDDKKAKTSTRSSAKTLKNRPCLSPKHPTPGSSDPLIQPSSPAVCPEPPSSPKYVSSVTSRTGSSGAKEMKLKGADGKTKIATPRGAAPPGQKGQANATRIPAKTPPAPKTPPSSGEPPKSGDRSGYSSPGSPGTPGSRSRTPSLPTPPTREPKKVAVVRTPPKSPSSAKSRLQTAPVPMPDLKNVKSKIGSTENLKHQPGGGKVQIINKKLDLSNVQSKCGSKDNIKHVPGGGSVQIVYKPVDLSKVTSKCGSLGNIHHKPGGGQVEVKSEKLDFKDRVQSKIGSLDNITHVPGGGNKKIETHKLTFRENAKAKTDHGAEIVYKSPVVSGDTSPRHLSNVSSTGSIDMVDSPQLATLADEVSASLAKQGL
#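 His-tagged recombinant human tau (exons 2, 3 and 10 included), 1 uM, was induced to fibrillize by 30 uM sodium octadecylsulfate with compound present. After 15 h at 37 C, thioflavine S fluorescence (ex 450, em 510 nm) was read.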
# Numbers without * were called inactive; i = inactive; ? = inconclusive; . = no result given; [ ] = remark or other dose. Unless noted, the call rests on the fitted dose curve; in most records, active means well fitted curve in the direction sought with a large enough effect; inconclusive means small, poorly fitted or top-dose-only effect, or another doubt; inactive means no such curve, though single readings can be large; an effect the other way counts as inactive or inconclusive. Potency means the concentration at half of the fitted maximal effect.
SMILES,CRE Fsk mod,TSHR agonist,HEK293 cAMP cs,ERK AVP block,Tau filament bind
Cc1c(Cl)cccc1NC(=O)c1cc(-c2ccc(O)cc2)on1,?,15%,6%,-3%,186%
CCC(C)COC(=O)C(C#N)c1nc2ccccc2nc1N1CCCCC1 (configuration not stated),?,.,18%,4%,-21%
CCCC(=O)Nc1ncnc2c1ncn2[C@@H]1O[C@@H]2COP(=O)(O)O[C@H]2[C@H]1OC(=O)CCC,?,4%,-1%,-10%,40µM*
CCc1cc2c(nc1CC)CCN(CC/C(C)=N/O[C@@H](C)c1cn([C@@H]3COC[C@@H]3O)nn1)C2,.,-2%[11.4 µM],0%[11.4 µM],10%[11.5 µM],.
CC(Cc1ccccc1)C(=O)NCCc1c[nH]c2ccccc12 (configuration not stated),?,?,13µM*,?,14%
Cc1ccc(C)c2[nH]c(=O)c(CN(Cc3ccco3)C(=O)Nc3ccccc3)cc12,?,?,20µM*,?,37%
COc1ccc(-c2csc(N(CC3CCCO3)C(=O)c3ccco3)n2)cc1 (configuration not stated),?,?,20µM*,24%,8%
CNc1nc(-c2ccc3c(c2)OCO3)nc2ccccc12,?,?,-39%,?,59%
O=C(CSc1nnc(Cc2cccs2)n1C1CCCCC1)N1CCCc2ccccc21,-14%,?,13µM*,-25%,3%
COc1cccc(Cn2c(=O)c(CCc3ccccc3)nc3cnc(N4CCOCC4)nc32)c1,2µM*,-1%,25%,0%,16%
Cc1ccc(S(=O)(=O)c2cc3c(=O)n4ccccc4nc3n(Cc3ccco3)c2=N)cc1,?,-7%,-19%,13%,464%
CC(=O)O[C@H]1CC[C@]2(C)C(=CC[C@H]3[C@H]4C[C@H]5O[C@]6(CC[C@H](C)CN6)[C@H](C)[C@@H]5[C@]4(C)CC[C@@H]32)C1,8%[7.6 µM],4%[11.4 µM],-8%[11.4 µM],13%[11.5 µM],-1%[11.4 µM]
CCN(CC)S(=O)(=O)c1cccc(-c2nnc(SC(C)C#N)n2Cc2ccccc2)c1 (configuration not stated),7%,?,25µM*,-22%,-2%
Oc1[nH]c2ccccc2c1C=Nc1ccc2c(c1)OCO2,.,-13%,-14%,.,.
Cc1cccc(N2CCN(C(=O)c3cc4c(C)nc5ccccc5c4o3)CC2)c1C,?,?,?,-14%,14%
CN(C)C(=O)c1ccc(-c2nc(NCc3cccs3)c3ccccc3n2)cc1,?,?,?,-27%,-6%
COC(=O)CCC(=O)Nc1sc2c(c1C#N)CCCC2,?,-1%,21%,?,-6%
Nc1nc(SCC(=O)O)[nH]c(=O)c1N,-2%[7.6 µM],-4%[11.4 µM],6%[11.4 µM],17%[11.5 µM],4%[11.4 µM]
CC1=C(C(=O)NC2CCCC(C)C2C)C2(CCCCC2)OC1=O (configuration not stated),0%,11%,-1%,-6%,-21%
CCC(=O)NCCn1c(C)cc2ccccc21,10µM*,?,?,.,10%
COCCOC(=O)c1[nH]c2c(c1C)C(=O)CC(c1ccccc1)C2 (configuration not stated),?,1%,-3%,23%,-1%
O=C(CCNS(=O)(=O)c1ccc2c(c1)CCC(=O)N2)NCc1ccc2c(c1)OCO2,-18%,-3%,-6%,3%,-1%
Cc1cccn2c(=O)c3cc(C#N)c(=NC(=O)c4ccncc4)n(CCCOC(C)C)c3nc12,13µM*,-12%,1%,3%,i
N[C@@](CCc1ccccc1)(C(=O)O)c1ccccc1,17%[7.6 µM],-4%[11.4 µM],-2%[11.4 µM],-6%[11.5 µM],10%[11.4 µM]
CC1=C(C(=O)N(C)Cc2ccccc2)C2(CCC(C)CC2)OC1=O (configuration not stated),-7%,?,6.3µM*,40%,-19%
SMILES,CRE Fsk mod,TSHR agonist,HEK293 cAMP cs,ERK AVP block,Tau filament bind
CC(C)CCNC(=O)C(c1ccco1)N(Cc1cccs1)C(=O)Cn1nnc2ccccc21 (configuration not stated),-14%,?,6.3µM*,-14%,-7%
O=C1CSC(c2cn(-c3ccccc3)nc2-c2ccccc2)N1Cc1ccco1 (configuration not stated),-6%,.,18%,?,9%
COCc1nc2ccccc2n1Cc1ccccc1,8%,19%,29%,-22%,-6%
COc1ccc(-c2nnc(SCc3ccccc3F)o2)cc1OC,13µM*,?,?,-19%,56%
O=c1c2[nH]c3ccc(Br)cc3c2ncn1CCCn1ccnc1,10µM*,-15%,-12%,-2%,36%
Cc1nn(-c2ccccc2)c2sc(C(=O)OCN3C(=O)c4ccccc4C3=O)cc12,1.6µM*,4%,10%,9%,89%
S=C([S-])NCCNC(=S)[S-].[Zn+2],-21%,4%,28%,29%,15%
CCOC(=O)c1ccccc1NC(=O)Cn1c(-c2nonc2N)nc2ccccc21,2µM*,?,25µM*,18%,288%
O=C(Nc1ccc(Cl)cc1C(=O)O)c1ccc2c(c1)C(=O)N(Cc1ccco1)C2=O,-17%,-14%,-19%,4%,?
CS(=O)(=O)Nc1cccc(-c2nc(Nc3ccncc3)c3ccccc3n2)c1,6.3µM*,4%,-8%,?,76%
COc1cccc(CNc2ccc(S(N)(=O)=O)cc2)c1OC,10%,2%,20%,-10%,-1%
CCOc1ccc(-c2cc(C(=O)N3CCN(c4ccccn4)CC3)c3ccccc3n2)cc1,-3%,4%[11.4 µM],12%,?,23%
COC(=O)C1=C(C)NC(C)=C(C(=O)OC)C1C1CC=CCC1 (configuration not stated),.,20µM*,21%,.,.
COc1ccccc1Nc1nc(N)nc(CSc2nc(C)cc(C)n2)n1,10µM*,-2%,13%,-12%,6%
CCn1c(SCC(=O)OC)nc2sc3c(c2c1=O)CCC3,13µM*,25%,13%,?,-21%
C/C(CCN1CCCCc2nc(C)c(C)cc21)=N\OC[C@@H](O)[C@@H]1O[C@@H]2OC(C)(C)O[C@@H]2[C@H]1O,.,0%[11.4 µM],5%[11.4 µM],-9%[11.5 µM],.
CC(C)OC(=O)C[C@H](NC(=O)OC(C)(C)C)c1ccccc1,.,-9%[11.4 µM],-5%[11.4 µM],3%[11.5 µM],.
CC1(C)Cc2ccccc2-c2nnc(SCC(=O)Nc3nc4ccccc4s3)n21,4µM*,?,5µM*,53%,221%
O=C(Nc1ccc2c(c1)OCO2)c1ccc(CN2CCOCC2)cc1,1%,-2%,18%,?,16µM*
Nc1ccccc1[N+](=O)[O-],-12%,1%,21%,-12%,9%
CO[C@@H]1COC(=O)[C@H](CCSC)NC(=O)C/C=C\[C@@H](C)COC(=O)[C@@H]2CCCN2C(=O)C/C=C\[C@H]1C,.,-7%[11.4 µM],-2%[11.4 µM],17%[11.5 µM],.
COc1ccccc1NC(=O)N1CCc2[nH]c3ccc(Cl)cc3c2C1,21%,-8%,-5%,25µM*,i
Cc1cnc(CNc2nc(-c3cccc(NS(C)(=O)=O)c3)nc3ccccc23)cn1,13µM*,10%,3%,-25%,-15%
C/C(CCN1CCCc2nc(C)c(C)cc21)=N\O[C@@H](C)c1cn([C@@H]2COC[C@@H]2O)nn1,.,10%[11.4 µM],2%[11.4 µM],18%[11.5 µM],.

# High-throughput results from PubChem.
